Screens as filed in PubChem BioAssay.
Many of the other results were omitted from the sample, so hits are more common in it than they were.
TTR transcr act: activators of transthyretin transcription. SH-SY5Y TTR promoter Gaussia luciferase, luminescence; 100% = recombinant luciferase protein wells. activation, % at 16.7 µM. 92,000 tested, 1.3% active. AID 1117267;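 active = activation above the mean of all tested compounds plus 3 SD, cut at about 9.5% in these data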;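 note: cells exposed to compounds for one day before reading; 0% = median of all test compound wells on the plate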
HuH7 TTR inh: counter-screen for TTR activators: TTR transcription inhibitors in HuH7 cells; inhibition, % at 16.7 µM; 1,100 tested, 4% active; HuH7 TTR promoter-Gaussia luciferase reporter, luminescence; AID 1117279; shares compounds with TTR transcr act;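 active = average inhibition above the solvent-only control wells' mean plus 3 SD, cut at about 15% in these data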;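 note: 0% = cells with DMSO only and 100% = cells with inhibitor control FD; inhibitors lower well luminescence so higher value means more inhibition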
TTR up confirm: confirmation of human transthyretin transcription activators; SHSY5Y TTR promoter Gaussia luciferase, luminescence; 100% = purified Lucia enzyme wells, no cells; 1,100 tested, under 10 active; shares compounds with TTR transcr act; AID 1117280; activation, % at 16.7 µM;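 active = mean activation above a set limit taken from the earlier primary screen, cut at about 11% in these data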;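 note: 0% = DMSO-treated cells and 100% = recombinant Lucia luciferase without cells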
* = called active by the depositor.

SMILES	TTR transcr act	others
CCOc1ccc(N2C(=O)CSC2=S)cc1	-2
O=C(O)CSC(=S)N1CCCC1	10*	HuH7 TTR inh=-5;TTR up confirm=0
CC(C)[C@H](NC(=O)c1ccc(Cl)cc1)C(=O)OCC(=O)N1CCN(c2ccccc2)CC1	-2
COc1cccc(CN2CCNC(=O)C2CC(=O)NC2CCCCCCC2)c1 (configuration not stated)	-2
COc1ccc(CCN=C(N)NS(=O)(=O)c2cccs2)cc1	3
COC(C(=O)Nc1ccccc1F)c1ccccc1 (configuration not stated)	15*	HuH7 TTR inh=-7;TTR up confirm=0
O=C1CN(C(=O)OCc2ccccc2)c2ccccc2N1	14*	HuH7 TTR inh=-10;TTR up confirm=0
Cc1ccc(CN2CC(N3CCN(C)CC3)CS2(=O)=O)cc1 (configuration not stated)	2
O=Cc1cc(CCC(=O)O)ccc1O	11*	HuH7 TTR inh=-2;TTR up confirm=0
Cc1ccc(CNC(=O)Cc2ccc(-c3ccccc3)cc2)cc1	13*	HuH7 TTR inh=53*;TTR up confirm=-2
O=C(CCCn1cncn1)N1CCCC(N2CCN(c3ccccc3F)CC2)C1 (configuration not stated)	0
Cc1cccc(OCC(=O)NNS(=O)(=O)c2ccccc2F)c1	16*	HuH7 TTR inh=-4;TTR up confirm=2
CCCSc1cc(=O)n(-c2ccccc2)nc1C(=O)O	0
CC(C)(C)OC(=O)N[C@@H](COCc1ccccc1)C(=O)N[C@@H](CO)[C@H](O)[C@@H]1C[C@@H]1C(=O)N1CCCC1	4
COc1ccc(NCC(=O)Nc2ccc(Br)cc2F)c(OC)c1	1
COc1cccc(-c2csc(NC(=O)C3CC3)n2)c1	11*	HuH7 TTR inh=33*;TTR up confirm=-1
CN1CCN(C(=S)NCCc2ccccc2)CC1	11*	HuH7 TTR inh=-14;TTR up confirm=-1
CC1CCC(NC(=O)c2[nH]c(C(F)(F)F)nc2-c2ccccc2)CC1 (configuration not stated)	1
CCCCN1C(=O)C(C(=O)OCc2ccccc2)CC2=C1CCCC2=O (configuration not stated)	0
C/C(=N\NC(=O)c1ccccn1)c1ccc(Cl)cc1	-2
CCOC(=O)C(=COC(=O)c1ccccc1)NC(=O)Cc1ccccc1	-2
CCOC(=O)c1nc(Nc2ccc(N3CCC(C)CC3)cc2)c2ccccc2n1	-3
O=S(=O)(c1ccc(NC(=S)N2CCCCC2)cc1)N1CCCCC1	0
O=C(CCc1ccc(O)cc1)c1c(O)cc(O)cc1O	-3
Cc1nn(-c2ccccc2)c(Cl)c1C(=O)NCC(C)C	8
SMILES	TTR transcr act	others
O=S1(=O)CCOC[C@H](Cc2ccccc2)N1Cc1ccccc1F	0
COc1ccc(S(=O)(=O)NCC(=O)N(CC(=O)NCc2ccco2)Cc2ccccc2)cc1	0
O=C(O)CC(C(=O)O)C(=Cc1ccccc1)c1ccccc1 (configuration not stated)	0
COc1cc(C(=S)N2CCCC2)ccc1O	1
O=C(CCl)c1cc2c3c(c1)CC(=O)N3CCC2	11*	HuH7 TTR inh=75*;TTR up confirm=-4
COc1ccccc1NC(=O)CN(C)S(=O)(=O)c1cc(C)ccc1OC	-2
C/C(=N\NC(=O)C(O)c1ccccc1)c1ccc(Cl)cc1 (configuration not stated)	23*	HuH7 TTR inh=-11;TTR up confirm=0
CC(C)(C)CC(=O)Nc1cc2c3c(c1)CC(=O)N3CCC2	-1
CN=C1S/C(=C/c2cc(C)n(-c3ccc(Cl)cc3F)c2C)C(=O)N1C	0
CCCCn1cnc2c(SCc3ccccc3Cl)nc(N)nc21	-2
CN(CCCn1ccc(N)nc1=O)Cc1ccco1	17*	HuH7 TTR inh=-9;TTR up confirm=0
CCOC(=O)C1=C(COC(=O)/C=C/c2cc(OC)c(OC)c(OC)c2)NC(=O)NC1C (configuration not stated)	-1
Nc1[nH]c2cc(C(F)(F)F)ccc2c1C(=O)NCc1ccc(F)cc1	2
CCCC1CCC2(CC1)CCC2OC(=S)Nc1ccccc1Cl (configuration not stated)	2
O=C(COC(=O)c1cccc(F)c1)Nc1cccnc1Cl	-1
NC(=NCCc1ccccc1)NS(=O)(=O)c1cccs1	19*	HuH7 TTR inh=-8;TTR up confirm=0
O=S1(=O)CCOC[C@H](Cc2ccccc2)N1Cc1ccc(F)cc1	6
COc1cccc(C(NC(C)=O)c2nc(-c3cccc(F)c3)cs2)c1 (configuration not stated)	0
CC(C)[C@@H](C)/C=C/[C@@H](C)[C@H]1CC[C@@H]2[C@]1(C)CCC1[C@]23C=C[C@]2(C[C@@H](O)CC[C@]12C)N(C(=O)Cc1ccccc1)O3 (some centres not stated)	0
O=C(O)Cn1cc(C(=S)N2CCCCC2)c2ccccc21	0
COc1ccc(CN2C(=O)C(CC(=O)NCCc3ccccn3)CC(C(=O)N3CCOCC3)=C2C)cc1 (configuration not stated)	-1
O=C(Nc1ccccc1)NC1CCCCCCC1	-1
O=C1c2ccc(-c3ccc(Cl)c(C(F)(F)F)c3)cc2S(=O)(=O)c2cccc(C(=O)N3CCN(c4ccc(Cl)cn4)CC3)c21	0
CCN1CCCC(NC(=O)c2scc3c2CCCC3)C1 (configuration not stated)	0
COC(=O)[C@]12C[C@H](CC(=O)NCc3ccccc3)C(=O)N(CCc3ccc(OC)c(OC)c3)C1=C[C@H](C(C)C)O[C@@H]2C1CC1	0
SMILES	TTR transcr act	others
COC(=O)[C@]12C[C@H](CC(=O)NCc3ccccc3)C(=O)N(Cc3ccco3)C1=C[C@H](C1CCCC1)O[C@@H]2C	2
CCCCCCCCN1C(=O)[C@H](CC(=O)N2CCOCC2)C[C@@]2(C(=O)OC)CC(C)(C)CC=C12	0
COCCCn1cnnc1SC(C)C(=O)Nc1ccc(S(=O)(=O)N2CCOCC2)cc1 (configuration not stated)	1
C#CCOCCOCCOCCNc1nc(N2CCN(C(=O)Cn3cc(CCCN=C(N)N)nn3)CC2)nc(N2CCN(C(=O)[C@H](Cc3ccc(O)cc3)n3cc(CCO)nn3)CC2)n1	-1
O=C(Cn1[nH]c(=O)c2ccccc2c1=O)Nc1ccc(-c2nnc3n2CCCCC3)cc1	12*	HuH7 TTR inh=-15;TTR up confirm=1
CCOC(=O)C(Cc1ccccc1)NC(=O)CNC(=O)CNC(=O)OCc1ccccc1 (configuration not stated)	3
COc1ccc(Nc2nc3[nH]c(=O)cc(O)c3s2)cc1	2
COc1ccc(C(=O)Nc2c(N)nc[nH]c2=O)cc1	6
COc1ccc(C)c(NC(=O)[C@@H]2CCCN2S(=O)(=O)c2cccc3cccnc23)c1	0
O=C(C[C@@H]1C[C@H]2c3cc(NC(=O)C4CCC4)ccc3O[C@H]2[C@@H](CO)O1)NCc1ccc(-c2ccccc2)cc1	-2
O=C(N[C@@H]1CC[C@H]2SC[C@H](C(=O)O)N2C1=O)OCC1c2ccccc2-c2ccccc21	-5
CC(=O)Nc1ccc(NC(=O)Nc2ccc3c(c2)N(C)C(=O)CS3)cc1	10*	HuH7 TTR inh=3;TTR up confirm=-1
Cc1nn(CC(=O)N2CCC(C)CC2)c(=O)c2nn(-c3ccccc3)c(C)c12	1
Cc1cccc(C)c1NC(=O)C(c1ccncc1)n1c(=O)c(-c2ccccc2)nc2ccccc21 (configuration not stated)	-1
O=C(CCN1C(=O)c2ccccc2C1=O)N1CCN(c2ccccn2)CC1	0
C[C@H]1[C@@H](OC(=O)NCc2cccs2)CC[C@@]23CCCN2C(=O)CCC[C@@H]13	1
Cc1ccnc2nc(C(=O)Nc3ccc(N4CCOCC4)cc3)nn12	1
COc1ccccc1NOC(=O)CCOc1ccccc1	0
COCCCNC(=O)c1ccc(Cn2c(=O)c3ccccc3n(Cc3ccc(Br)cc3)c2=O)cc1	0
COc1cccc(CN(c2ccccc2C(=O)O)S(=O)(=O)c2ccc(C)cc2)c1	-4
C[C@@H]1CN([C@@H](C)CO)C(=O)CCCn2cc(nn2)CO[C@H]1CN(C)C(=O)Nc1ccc(-c2cccs2)cc1	-1
